Experiment [1] can be described thus: CCTE_Mundy_HCI_Cortical_NOG_NeuriteLength: CCTE's Neurite Outgrowth Assay in rat cortical cells for Neurite Length, Mundy Lab (AID 2284213).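 Note: neurites imaged about 48 to 50 h after chemical exposure began.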 The gist of the method:
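First, rat primary cortical cells were plated and, 2 h later, given test chemical as a 1/10 dilution. Finally, βIII-tubulin immunostaining enabled automated imaging of neurite length.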

Experiment [2] is described as follows: CCTE_Mundy_HCI_Cortical_Synap_Neur_Matur_NeuriteSpotCountPerNeuron: CCTE's Synaptogenesis and Neurite Maturation Assay in rat cortical cells for Neurite Spot Count per Neuron Count, Mundy Lab (AID 2284215). The gist of the method: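 Read-out: neurite-associated synaptophysin puncta per neuron, imaged by high-content analysis after MAP2, synaptophysin and Hoechst staining. Rat primary cortical cultures, dosed DIV 7 through DIV 12; DMSO served as baseline.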

Experiment [3] can be described thus: CCTE_Mundy_HCI_Cortical_Synap_Neur_Matur_SynapseCount: CCTE's Synaptogenesis and Neurite Maturation Assay in rat cortical cells for Synapse Count, Mundy Lab (AID 2284218). The essentials: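 Read-out: synapse number per neuron, automated high-content imaging of fixed cells immunostained for MAP2 and synaptophysin plus Hoechst nuclei. Rat primary cortical cultures, AraC at DIV 5, chemical dosing DIV 7–12. Positive-direction fit relative to DMSO.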

A short description of experiment [4]: CCTE_Mundy_HCI_Cortical_Synap_Neur_Matur_NeuriteCount: CCTE's Synaptogenesis and Neurite Maturation Assay in rat cortical cells for Neurite Count, Mundy Lab (AID 2284222). The essentials: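 Chemical exposure runs DIV 7–12 in rat cortical cultures, glia suppressed by AraC at DIV 5; measurement is at DIV 12. Imaging-derived neurite counts are fitted against DMSO baseline.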

Experiment [5] can be described thus: CCTE_Mundy_HCI_Cortical_Synap_Neur_Matur_CellBodySpotCount: CCTE's Synaptogenesis and Neurite Maturation Assay in rat cortical cells for Cell Body Spot Count, Mundy Lab (AID 2284223). The gist of the method:
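Read-out: cell body-associated synaptophysin puncta per neuron, imaged after MAP2, synaptophysin and Hoechst staining. Rat cortical cells, AraC DIV 5, chemical dosing DIV 7, fixation DIV 12. Activity fitted in positive direction relative to DMSO baseline.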

Experiment [6] is described as follows: CCTE_Mundy_HCI_hNP1_Pro_ResponderAvgInten: CCTE's Proliferation Assay in human neuroprogenitor cells, Mundy Lab (AID 2284224; active = hit-call score of the fitted dose curve at least 0.9, where 1 is the maximum;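 note: human neural progenitor cells hNP1 derived from WA09 embryonic stem cells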). The gist of the method: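 Human neuroprogenitors (hNP1, WA09 lineage) receive test chemical after 40 to 44 hours of attachment. A four-hour BrdU pulse begins twenty hours later, followed by fixation and high content imaging; signal is referenced to DMSO controls.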

The nature of experiment [7]: UKN2_HCS_IMR90_cell_viability: Viability Assessment in the University of Konstanz (UKN) Leist Lab Neural Crest Cell Migration Assay in human induced IMR90 Pluripotent Stem Cells (UKN2) (AID 2284233).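 Note: viability of neural crest cells differentiated from IMR90 iPSC measured by calcein-AM fluorescence imaging; cells exposed to compound for 24 h after a 24 h migration phase.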 The gist of the method:
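cMINC format, iPSC-derived neural crest (IMR90); 24 h migration (EGF/FGF, N2-S), then 24 h toxicant. Calcein-AM/H-33342 stain 30 min; fluorescence intensity by HCS; DMSO-normalised, bidirectional fitting.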

Experiment [8] in a line: CCTE_Mundy_HCI_hNP1_Casp3_7: CCTE's Caspase-Glo 3/7 Assay in human neuroprogenitor cells for Apoptosis, Mundy Lab (AID 2284240). The gist of the method:
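Neuroepithelial-lineage stem cells from WA09 embryonic cells were treated with chemicals after 40–44 h of culture. Twenty-four hours later, caspase-3/7 activation was detected luminescently after a 30 min room-temperature reagent step, with DMSO as baseline.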

A short description of experiment [9]: IUF_NPC2c_oligodendrocyte_migration_120hr: Leibniz Research Institute for Environmental Medicine (IUF) 120-hour Neural Progenitor Cell Migration Assay for Oligodendrocyte Migration (NPC2c) (AID 2284297).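 Note: O4-positive oligodendrocyte migration distance divided by radial glia migration distance.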 The essentials: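 hNPC spheres (GW 16-19 cortex), PDL/laminin, DMEM/F12 3:1 + 1% N2, 37C. Dosing day 0–5, half feed day 3, DMSO ≤0.1%. Fixed 120 h; O4 ICC + Hoechst, HCI. Readout: mean oligodendrocyte distance from sphere edge / radial glia distance.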

The nature of experiment [10]: IUF_NPC2a_radial_glia_migration_120hr: Leibniz Research Institute for Environmental Medicine (IUF) 120-hour Neural Progenitor Cell Migration Assay for Radial Glia Migration (NPC2a) (AID 2284298). The essentials: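 Hoechst-stained nuclei imaged at 120 h; algorithm maps sphere core by densest nuclei, sets migration edge at density threshold, gives radial glia migration distance (um) per well vs DMSO. hNPC spheres (0.3 mm), PDL/laminin, DMEM/F12 3:1 + 1% N2.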

The nature of experiment [11]: IUF_NPC2a_radial_glia_migration_72hr: Leibniz Research Institute for Environmental Medicine (IUF) 72-hour Neural Progenitor Cell Migration Assay for Radial Glia Migration (NPC2a) (AID 2284299). The essentials: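 Readout: mean of four manual brightfield measurements of radial glia migration distance (um) at 72 h. hNPC spheres (0.3 mm) exposed to 7 compound concentrations plus solvent control on PDL/laminin, 37C, 5% CO2; activity fitted relative to DMSO.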

A short description of experiment [12]: IUF_NPC2b_neuronal_migration_120hr: Leibniz Research Institute for Environmental Medicine (IUF) 120-hour Neural Progenitor Cell Migration Assay for Neuron Migration (NPC2b) (AID 2284300). The essentials:
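hNPC spheres, PDL/laminin, DMEM:F12 3:1 + 1% N2, 37C/5% CO2; 7 concentrations + solvent control (DMSO ≤0.1%), 5 d exposure, half-feed day 3. Fix 120 h, TUBB3 ICC, HCI: mean neuron migration distance ÷ glia distance.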

The nature of experiment [13]: IUF_NPC3_neuronal_differentiation_120hr: Leibniz Research Institute for Environmental Medicine (IUF) 120-hour Neuronal Differentiation Assay (NPC3) (AID 2284301). The gist of the method:
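Neuronal differentiation of primary human neural progenitors measured by high-content imaging: percent TUBB3+ of Hoechst+ nuclei within migrated area at 120 h, seven-point serial dilution plus solvent control, gain or loss relative to DMSO.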

The nature of experiment [14]: IUF_NPC4_neurite_length_120hr: Leibniz Research Institute for Environmental Medicine (IUF) 120-hour Neuronal Morphology Assay for Neurite Length (NPC4) (AID 2284302). The gist of the method:
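Neurons from differentiating human fetal neural progenitor spheres are scored for average neurite length after five days of compound exposure. Fitting uses DMSO as negative control.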

The nature of experiment [15]: IUF_NPC5_oligodendrocyte_differentiation_120hr: Leibniz Research Institute for Environmental Medicine (IUF) 120-hour Oligodendrocyte Differentiation Assay (NPC5) (AID 2284304; active = hit-call score of the fitted dose curve at least 0.9, where 1 is the maximum;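 note: primary human fetal neural progenitor spheres plated to migrate and differentiate; share of O4-positive cells among Hoechst nuclei found by CNN image analysis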). The gist of the method: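 hNPC spheres, fetal cortex GW 16-19; PDL/laminin, DMEM:F12 3:1 + 1% N2, 37C/5% CO2; 7 concentrations + solvent control, 5 d exposure, half-change day 3. Readout: %O4+ of Hoechst+ nuclei in migration area, CNN classification; DMSO baseline.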

The nature of experiment [16]: IUF_NPC4_neurite_area_120hr: Leibniz Research Institute for Environmental Medicine (IUF) 120-hour Neuronal Morphology Assay for Neurite Area (NPC4) (AID 2284305; active = hit-call score of the fitted dose curve at least 0.9, where 1 is the maximum). The essentials:
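Endpoint at 120 h: automated imaging of TUBB3/Hoechst-stained differentiating human neural progenitor spheres, neurite area per neuron from skeletonization. DMSO solvent control, not above 0.1%, set the baseline; medium was half-replaced on day 3.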

Experiment [17] in a line: IUF_NPC2-5_cytotoxicity_72hr: Cytotoxicity Assessment at 72 hours in the Leibniz Research Institute for Environmental Medicine (IUF) Neural Progenitor Cell Migration and Differentiation Assay for Cytotoxicity (NPC2-5) (AID 2284306; active = hit-call score of the fitted dose curve at least 0.9, where 1 is the maximum;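 note: LDH release into supernatant measured by resorufin fluorescence marking membrane damage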). The essentials:
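Primary human neural progenitor spheres migrate and differentiate on laminin. Compound is present from the start of differentiation, with DMSO kept at or below 0.1%. At 72 h, supernatant LDH is quantified fluorometrically, with values fitted in the positive direction.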

Experiment [18] can be described thus: IUF_NPC2-5_cytotoxicity_120hr: Cytotoxicity Assessment at 120 hours in the Leibniz Research Institute for Environmental Medicine (IUF) Neural Progenitor Cell Migration and Differentiation Assay (NPC2-5) (AID 2284307; active = hit-call score of the fitted dose curve at least 0.9, where 1 is the maximum). The essentials: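 hNPC spheres on PDL/laminin, N2 medium, 37C; 7 concs + solvent control, DMSO ≤0.1%; 5-day exposure, half medium changed day 3. LDH in supernatant at 120 h, resazurin→resorufin fluorescence, gain-of-signal.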

Experiment [19] in a line: IUF_NPC2-5_cell_number_120hr: Cell Number Assessment at 120 hours in the Leibniz Research Institute for Environmental Medicine (IUF) Neural Progenitor Cell Migration and Differentiation Assay (NPC2-5) (AID 2284308).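 Note: count of Hoechst-stained nuclei in migration zone around plated human neural progenitor spheres.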 The gist of the method: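 Hoechst-stained nuclei within the migration area were counted by automated high content imaging after 120 h. Single hNPC spheres differentiated on poly-D-lysine/laminin in DMEM/F12 (3:1) with 1% N2, compound present throughout, DMSO ≤0.1%.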

The nature of experiment [20]: IUF_NPC2-5_viability_120hr: Viability Assessment at 120 hours in the Leibniz Research Institute for Environmental Medicine (IUF) Neural Progenitor Cell Migration and Differentiation Assay (NPC2-5) (AID 2284312). The gist of the method:
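Human fetal (GW 16-19) neural progenitor spheres of 0.3 mm were plated on poly-D-lysine/laminin in N2 differentiation medium and exposed from day 0 for 120 h, with half-medium refresh at day 3. Viability was read as alamar blue resazurin-to-resorufin fluorescence against DMSO.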

A short description of experiment [21]: IUF_NPC1_cytotoxicity_72hr: Cytotoxicity Assessment at 72 hours in the Leibniz Research Institute for Environmental Medicine (IUF) Neural Progenitor Cell Proliferation Assay (NPC1) (AID 2284332; active = hit-call score of the fitted dose curve at least 0.9, where 1 is the maximum;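 note: rising LDH signal means more cytotoxicity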). The essentials: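 LDH in supernatant, resazurin→resorufin fluorescence (RFU), 72 h exposure, no re-dosing. Cells: primary hNPC spheres, one per well, EGF+FGF medium, 37C/5% CO2, pH 7.2-7.6. Fit: positive direction vs baseline and dynamic range.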

Experiment [22] in a line: CCTE_Mundy_HCI_iCellGluta_NOG_NeuronCount: CCTE's Neurite Outgrowth Assay in iCellGluta cells for Neuron Count, Mundy Lab (AID 2284340; active = hit-call score of the fitted dose curve at least 0.9, where 1 is the maximum;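 note: cells fixed about 48 h after compound addition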). The gist of the method: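 Neuron count read by automated high-content imaging of Hoechst 33342 and betaIII-tubulin/Alexa Fluor-488 labelling in human iPSC glutamatergic neurons. Activity fitted relative to DMSO.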
A short description of experiment [23]: CCTE_Mundy_HCI_iCellGluta_NOG_NeuriteCount: CCTE's Neurite Outgrowth Assay in iCellGluta cells for Neurite Count, Mundy Lab (AID 2284342; active = hit-call score of the fitted dose curve at least 0.9, where 1 is the maximum;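 note: chemical exposure about 48 hours starting 2 hours after plating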).

We go through one compound from PubChem BioAssay (EPA / NIEHS).

Inconclusive results are not listed. Calls of active or inactive are those of the source. Rule for the calls, unless noted: active = hit-call score of the fitted dose curve at least 0.9, where 1 is the maximum; inactive = score below 0.9.

`CCOP(=O)(OCC)SCSCC`: the AC50 – broadly, the concentration giving half of the maximal activity seen – in experiment [1] was 78.3 µM (active); in experiment [23], 49.8 µM (active). For the same compound, the compound was called inactive in [2], in [3], in experiment [4], in experiment [5], in [6] and in [7]. Besides, the call in experiment [8], in [9], in experiment [10], in experiment [11], in experiment [12] and in experiment [13] was inactive. The compound was called inactive in experiment [14], in experiment [15], in experiment [16], in experiment [17], in experiment [18] and in experiment [19]. The outcome in experiment [20], in experiment [21] and in experiment [22] was inactive.
